Results published in PubChem BioAssay (EPA / NIEHS).
“And” between values parts separate entries of the source, which are not always exact repeats. Identical values can stand only once. The source made the active and inactive calls. Rule for the calls: active = hit-call score of the fitted dose curve at least 0.9, where 1 is the maximum; inactive = score below 0.9.

read-out: urokinase plasminogen activator (uPA), PLAU (gene 5328); experiment: BSK_BE3C_uPA: BioMAP Diversity Plus: BE3C Assay for urokinase plasminogen activator (uPA) Biomarker Activity (AID 2283038); settings: primary human bronchial epithelial cells; actives raise or lower the signal;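 for outcome: uPA read one day after compound addition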
Experimental: BSK_BE3C is a cell-based, multiplexed-readout assay that uses bronchial epithelial cell, a human lung primary cell, with measurements taken at 24 hours after chemical dosing in a 96-well plate.BSK_BE3CA is an assay component measured in the BSK_BE3C assay. It measures uPA antibody related to regulation of gene expression using ELISA technology.Data from the assay component BSK_BE3CA was analyzed into 1 assay endpoint. This assay endpoint, BSK_BE3CA, was analyzed with bidirectional fitting relative to DMSO as the negative control and baseline of activity. Using a type of binding reporter, gain or loss-of-signal activity can be used to understand changes in the signaling as they relate to the gene PLAU. Furthermore, this assay endpoint can be referred to as a primary readout, because this assay has produced multiple assay endpoints where this one serves a signaling function. To generalize the intended target to other relatable targets, this assay endpoint is annotated to the protease intended target family, where the subfamily is serine protease.
The levels of cell surface (or secreted, indicated by the prefix "s") biomarker endpoints were measured by ELISA. Overt cytotoxicity to cells in confluent adherent cultures (all systems other than the BT system) was assessed by measuring total protein levels using sulforhodamine B (SRB) staining in parallel cultures at the time of biomarker measurements, indicated as SRB endpoints. For proliferation assays for adherent cell types, individual cell types are cultured at sub-confluence and relative cell numbers quantified by SRB staining at time points optimized for each system (48 h: 3C and CASM3C systems; 72 h: BT and HDF3CGF systems; 96 h: SAg system). SRB was performed by staining cells with 0.1% SRB after fixation with 10% TCA and reading wells at 560 nm.Viability and proliferation of PBMC (T cells) was quantified by Alamar Blue reduction for the SAg and BT systems. For PBMC viability (referred to as PBMC Cytotoxicity within the assay endpoint names), cells were plated (75,000/well in a 96-well plate) and then chemical samples added for 1 h before addition of activators, SEB and TSST-1 (20 ng/mL final concentration each). Cells were incubated for 90 h. Then, Alamar Blue (20 uL/well) (Invitrogen, Cat DAL1100) was added for 6 h, and the plates were read with a fluorescence microplate reader at 546/580 nm (excitation/emission). For PBMC proliferation, cells were plated and activated as above but incubated for only 16 h prior to addition of Alamar Blue. Plates were read after 6 h.

Structure (SMILES) | outcome | AC50
CCCCSP(=O)(SCCCC)SCCCC | inactive | –
CON=C(C(=O)OC)c1ccccc1CON=C(C)c1cccc(C(F)(F)F)c1 | inactive | –
CSc1nc(NC(C)C)nc(NC(C)C)n1 | inactive | –
CNC(=O)Oc1cccc2c1OC(C)(C)O2 | inactive | –
CC(C)=CC1C(C(=O)OCN2C(=O)C3=C(CCCC3)C2=O)C1(C)C (stereo not given) | inactive | –
CCOP(=S)(OCC)OC(Cl)C(Cl)(Cl)Cl (stereo not given) | inactive | –
CCc1cccc(C)c1N(C(=O)CCl)C(C)COC (stereo not given) | inactive | –
CSc1nnc(C(C)(C)C)c(=O)n1N | inactive | –
CCOC(=O)COc1cc(-c2nn(C)c(OC(F)F)c2Cl)c(F)cc1Cl | inactive | –
CC(=NC#N)N(C)Cc1ccc(Cl)nc1 | inactive | –
CCCCN(CC)c1c([N+](=O)[O-])cc(C(F)(F)F)cc1[N+](=O)[O-] | inactive | –
S=C1NCCN1 | inactive | –
C[N+]1(C)CCCCC1 | inactive | –
CCC(CC)Nc1c([N+](=O)[O-])cc(C)c(C)c1[N+](=O)[O-] | inactive | –
COc1cc(OC)nc(Sc2cccc(Cl)c2C(=O)O)n1 | inactive | –
COP(=O)(OC)SCn1c(=O)oc2cc(Cl)cnc21 | inactive | –
CCOP(=S)(OCC)SCCSCC | inactive | –
CCOP(=O)(SC(C)CC)N1CCSC1=O (stereo not given) | inactive | –
COc1cccc(C(=O)NN(C(=O)c2cc(C)cc(C)c2)C(C)(C)C)c1C | inactive | –
CCOP(=O)(OCC)Oc1cc(C)nc(C(C)C)n1 | inactive | –

Structure (SMILES) | outcome | AC50
CNC(=O)ON=C(SC)C(=O)N(C)C | inactive | –
COc1ccc(C(=CC(=O)N2CCOCC2)c2ccc(Cl)cc2)cc1OC | inactive | –
CCCOCC(=Nc1ccc(Cl)cc1C(F)(F)F)n1ccnc1 | – | 34.5 µM (active)
CCC(=O)Nc1ccc(Cl)c(Cl)c1 | inactive | –
CC(C)[C@H](C(=O)O[C@H](C#N)c1cccc(Oc2ccccc2)c1)c1ccc(Cl)cc1 | inactive | –
O=C(O)c1cc(Oc2ccc(C(F)(F)F)cc2Cl)ccc1[N+](=O)[O-] | inactive | –
C[Si](Cn1cncn1)(c1ccc(F)cc1)c1ccc(F)cc1 | inactive | –
CNc1cnn(-c2cccc(C(F)(F)F)c2)c(=O)c1Cl | inactive | –
O=[N+]([O-])c1cc(C(F)(F)F)c(Cl)c([N+](=O)[O-])c1Nc1ncc(C(F)(F)F)cc1Cl | – | 2.19 µM (active) and 1.62 µM (active)
CCCCOC(=O)[C@@H](C)Oc1ccc(Oc2ccc(C#N)cc2F)cc1 | inactive | –
CC1=NNC(=O)N(/N=C/c2cccnc2)C1 | inactive | –
CN(C)NC(=O)CCC(=O)O | inactive | –
CSC1=N[C@@](C)(c2ccccc2)C(=O)N1Nc1ccccc1 | inactive | –
CC(C1CC1)C(O)(Cn1cncn1)c1ccc(Cl)cc1 (stereo not given) | inactive | –
CC1(C(=O)Nc2ccc(O)c(Cl)c2Cl)CCCCC1 | inactive | –
CCOP(=S)(OCC)Oc1ccc2c(C)c(Cl)c(=O)oc2c1 | inactive | –
COP(=O)(NC(C)=O)SC (stereo not given) | inactive | –
CC[C@H](C)[C@H]1O[C@]2(C=C[C@@H]1C)C[C@@H]1C[C@@H](C/C=C(\C)[C@@H](O[C@H]3C[C@H](OC)[C@@H](O[C@H]4C[C@H](OC)[C@@H](NC)[C@H](C)O4)[C@H](C)O3)[C@@H](C)/C=C/C=C3\CO[C@@H]4[C@H](O)C(C)=C[C@@H](C(=O)O1)[C@]34O)O2 | – | 10.9 µM (active)
CCOP(=S)(OCC)Oc1ccc([N+](=O)[O-])cc1 | inactive | –
CCc1cnc(C2=NC(C)(C(C)C)C(=O)N2)c(C(=O)O)c1 (stereo not given) | inactive | –
